Each structure is given as a SMILES string. The source made the active and inactive calls. How the source made its calls: active means hit-call score of the fitted dose curve at least 0.9, where 1 is the maximum; inactive means score below 0.9.

A short description of this experiment: ATG_CMV_CIS: Attagene CIS-FACTORIAL HepG2 Assay for human CMV (Internal Marker) (AID 2282928).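 Further: endpoint acts as a background internal control marker rather than a target.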 The conditions noted are these: HepG2 CMV promoter reporter, transcription factor profiling; actives raise or lower the signal. An outline of the steps:
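Endogenous transcription factor activity read in HepG2 via transfected cis-promoter reporter units. After 24 h dosing, reporter mRNA measured by RT-PCR/capillary electrophoresis; gain or loss of signal fit relative to DMSO.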
As for `CC1=CC(=O)/C(=C(/C)O)C(=O)O1`, the call was inactive. Usually AC50 stands for the midpoint of the concentration-response curve, whichever way the signal moves. Regarding `Cc1oc2c(NC(=O)c3c(Cl)cccc3Cl)cccc2c1C(C)(C)O`, the concentration at half-maximal activity (AC50) is 6.16 µM (active). In the case of `CCCCCCCCCC(=O)O`, the result was inactive.

As to `COc1ccc2cc(S(=O)(=O)N[C@H](CC(=O)N[C@H](Cc3ccc(CN4[C@H](C)CCC[C@@H]4C)cc3)C(=O)N(C)C(C)C)c3ccc4c(c3)OCO4)ccc2c1`, the outcome was inactive. Still for that read-out and setting: in the case of `c1ccc2n[nH]nc2c1` it was “inactive”; in that of `CN1C(=O)CC[C@H]1c1cccnc1`, “inactive”; in that of `O=C(O)Cn1c(=O)n(Cc2ccc(Br)cc2F)c(=O)c2ccc(Cl)cc21`, “inactive”. With `CCCCCCCCCCCCO`, the call was inactive. Same read-out and setting: in the case of `COc1cc(C(=O)NC2CCN(C)CC2)ccc1Nc1ncc2c(n1)N(C1CCCC1)CC(F)(F)C(=O)N2C` it was “inactive”; in that of `O=C(OCCCCCCOC(=O)c1ccccc1)c1ccccc1`, “inactive”.

In the case of `CC(C)(C)c1csc(-c2cc3cc(OCc4ccccc4CC(=O)O)ccc3o2)n1`, the half-maximal activity concentration (AC50) was 33.4 µM (active). As to `O=C=NCCCCCCN=C=O`, the outcome was inactive. For `O=C1c2ccccc2C(=O)N1CCc1noc(-c2ccc(CN3CCCCCC3)s2)n1`, the outcome was inactive. Same read-out and setting: in the case of `CCCCCCCCCCCC[N+](C)(C)C` it was “inactive”. For the molecule `CC(=O)N1CCN(c2ccc(OC[C@H]3CO[C@](Cn4ccnc4)(c4ccc(Cl)cc4Cl)O3)cc2)CC1`, the AC50 was 44.4 µM (active). Still for that read-out and setting: in the case of `NCc1cccc(C2CCN(C(=O)c3ccc(C#Cc4ccccc4F)o3)CC2)c1` it was 11 µM (active). With `O=C1O[C@H]([C@@H](O)CO)C(O)=C1O`, the molecule was called inactive. As for `Cc1occc1C(=O)Nc1ccc(C(=O)N2CCC(F)(F)/C(=C\C(=O)N3CCC(N4CCCCC4)CC3)c3ccccc32)cc1`, the molecule was classed as inactive.

(Values after PubChem BioAssay (EPA / NIEHS).)
